Test results from PubChem BioAssay (NCI).
About 83,000 compounds went through this panel and 20% of them were active in at least one assay; those are over-represented in the sample as a whole.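 Single-concentration screen, 48 h exposure, 96-well plates. Endpoint: percent growth. Below 10 = active.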 Unmarked numbers belong to inactive results. The source made the active and inactive calls.

Experiments:
Experiment in all cases: NCI-60 one-dose screen, 48 h (100 = growth as untreated, 0 = no growth, -100 = all killed)
Details in all cases: 10 µM unless noted
HCT-15 colon = system: HCT-15 colon
HT29 colon = system: HT29 colon
SNB-75 CNS = system: SNB-75 CNS
SNB-19 CNS = system: SNB-19 CNS
U251 CNS = system: U251 CNS
PC-3 prostate = system: PC-3 prostate
SK-MEL-5 melanoma = system: SK-MEL-5 melanoma
UACC-62 melanoma = system: UACC-62 melanoma
LOX IMVI melanoma = system: LOX IMVI melanoma
SK-MEL-28 melanoma = system: SK-MEL-28 melanoma
SK-MEL-2 melanoma = system: SK-MEL-2 melanoma
SN12C renal = system: SN12C renal
UO-31 renal = system: UO-31 renal
TK-10 renal = system: TK-10 renal
ACHN renal = system: ACHN renal
CAKI-1 renal = system: CAKI-1 renal
A498 renal = system: A498 renal
CCRF-CEM leukemia = system: CCRF-CEM leukemia
MOLT-4 leukemia = system: MOLT-4 leukemia

SMILES	growth (HCT-15 colon)	growth (HT29 colon)	growth (SNB-75 CNS)	growth (SNB-19 CNS)	growth (U251 CNS)	growth (PC-3 prostate)	growth (SK-MEL-5 melanoma)	growth (UACC-62 melanoma)	growth (LOX IMVI melanoma)	growth (SK-MEL-28 melanoma)	growth (SK-MEL-2 melanoma)	growth (SN12C renal)	growth (UO-31 renal)	growth (TK-10 renal)	growth (ACHN renal)	growth (CAKI-1 renal)	growth (A498 renal)	growth (CCRF-CEM leukemia)	growth (MOLT-4 leukemia)
CCCCCCCCCCCCOB(OCCCCCCCCCCCC)OCCCCCCCCCCCC	105%	105%	118%	106%	94.4%	98.5%	102%	104%	89.7%	108%	108%	95.8%	91.8%	101%	109%	104%	112%	95.3%	95.2%
O=C(O)c1ccc(-n2c(=O)c3ccccc3c3ccccc3c2=O)cc1	104%	98.5%	92.9%	104%	102%	98.9%	104%	105%	103%	113%	93%	107%	74.8%	97.9%	103%	101%	118%	104%	92.8%
Cn1cc(C=O)c2ccccc21	103%	100%	80%	100%	98.5%	83.4%	99.4%	106%	88.4%	109%	109%	91.7%	60.6%	102%	93.5%	94.6%	95.4%	90.6%	92%
CC1=NN2C(=NC3=C(CCC/C3=C\c3ccc(Cl)cc3)C2c2ccc(Cl)cc2)S1 (centres undefined)	89.3%	48.1%	100%	84.3%	85.9%	95.3%	96.6%	83%	60.6%	99.3%	86.3%	102%	86.1%	111%	98.2%	99.9%	87.6%	84.7%	72.9%
COc1ccc([N+](=O)[O-])c(/C=C/C(=O)c2ccccn2)c1	57.5%	58.8%	67.2%	97.6%	42.2%	82.1%	90%	94.7%	41%	100%	114%	81.2%	73.3%	126%	68.9%	71.7%	83.3%	49.6%	13.3%
O=C(CN1CCN(c2cc3c(cc2F)c(=O)c(C(=O)O)cn3C2CC2)CC1)Nc1ccc(C(=O)/C=C/c2ccccc2)cc1	56.8%	11.4%	61.8%	40.3%	14.9%	55.2%	13.6%	35.5%	5.67% (active)	85.7%	53.7%	11.3%	45%	39.9%	40.1%	73.1%	57.7%	15.2%	19%
CC(=O)Nc1nc(C(=O)N2N=C(C)/C(=C/c3ccc(Cl)cc3)C2=O)cs1	100%	108%	98.3%	104%	101%	98%	104%	111%	101%	110%	90.5%	105%	82.4%	123%	108%	100%	117%	99.6%	91.7%
CCN(CC)c1cc(/C=C/c2ccc(OC)c(OC)c2)nc2cc(F)c(F)cc12	80.1%	103%	-68.5% (active)	-33.1% (active)	-62.3% (active)	65.6%	93.3%	10.4%	25.9%	98.2%	-58.2% (active)	57%	75.3%	-28.6% (active)	-50.9% (active)	46.8%	-2.91% (active)	29.7%	49.2%
c1cc(-c2ccc3c(c2)OCO3)n2nccc2n1	97.2%	103%	84.5%	101%	95.8%	93.9%	98.2%	113%	102%	105%	108%	108%	90.9%	104%	98.2%	94.4%	81.5%	100%	97.1%
COc1cc(NC(=O)CSc2nc3ccc(C)cc3c(=O)n2-c2ccccc2)cc(OC)c1OC	81.1%	109%	57.4%	88%	93.9%	82%	77.8%	77.5%	75.9%	83.7%	86.5%	92.8%	51%	104%	90.2%	88.4%	62.7%	83.9%	59.2%
CCOC(=O)c1ccccc1NC(c1ccccc1)c1ccc2cccnc2c1O (centres undefined)	23%	39.4%	52.7%	30.9%	17.7%	25.4%	4.23% (active)	12.8%	11.9%	38.3%	50.9%	35.2%	21%	37.3%	14.4%	15.9%	38.4%	9.7% (active)	12.6%
Cc1ccc(C2=NN(c3ccc(S(N)(=O)=O)cc3)C(c3cn(-c4ccccc4)nc3-c3ccccc3)C2)cc1 (centres undefined)	74.3%	46.3%	81.6%	87%	77.4%	32.3%	100%	83.5%	91.2%	116%	90%	30.7%	30.2%	84.2%	93%	94.7%	-5.87% (active)	40.3%	18.7%
CN(C)c1ccc(-c2ccc(-c3ccc(C(=N)N)cn3)o2)cc1	-46.6% (active)	-61.5% (active)	-85.6% (active)	12.7%	-91.1% (active)	7.95% (active)	-95.8% (active)	-97.9% (active)	-94.8% (active)	-79.6% (active)	-85.4% (active)	-85.2% (active)	-69.4% (active)	-64.7% (active)	-83.5% (active)	-72.5% (active)	-9.83% (active)	-2.2% (active)	-52.1% (active)
COC1=CC(c2ccc[nH]2)=N/C1=C\c1[nH]c(C)c(C(=O)CCCCC(=O)Nc2ccccc2)c1C	-3.38% (active)	-54.4% (active)	46.8%	64.2%	1.79% (active)	-40.5% (active)	84.7%	101%	-71.8% (active)	63.9%	90.7%	73.5%	49.9%	-11.9% (active)	95.8%	3.42% (active)	116%	58.9%	76.6%
CCn1cc(C(=O)O)c(=O)c2cc(F)c(N3CCN(S(=O)(=O)c4cccc5ccccc45)CC3)cc21	11.1%	3.96% (active)	14.1%	28.8%	14.2%	7.82% (active)	-46% (active)	31.2%	-39% (active)	59.2%	8.82% (active)	11.9%	-19.7% (active)	26%	-3.57% (active)	0.945% (active)	-0.385% (active)	12.1%	8.41% (active)
CCCCNC(=O)NS(=O)(=O)c1ccc(N2N=C(c3ccc(C)cc3C)CC2c2ccc(OC)cc2)cc1 (centres undefined)	47%	88%	85.4%	81.2%	44.9%	50.1%	55.6%	60%	56.2%	44.8%	81.3%	75%	59.7%	88.7%	64%	70.8%	52.9%	54.3%	52.3%
